# Compound activity (PubChem)
# Shown is part of a subset that was picked to be rich in hits.
# KDM5B inhibitor – KDM5B demethylase inhibition; Potency, µM (highest dose often 57.7 µM), actives largely listed as inhibitors; KDM5B demethylase, FDH-coupled NADH fluorescence (FDH is formaldehyde dehydrogenase); hit rate 2.6% among 220,000; active = well fitted inhibition curve with a large enough effect; also: 0% is about no effect; nearly all actives have a fitted effect of over 70% in size
# Target sequence (Q9UGL1 whole entry, looked up): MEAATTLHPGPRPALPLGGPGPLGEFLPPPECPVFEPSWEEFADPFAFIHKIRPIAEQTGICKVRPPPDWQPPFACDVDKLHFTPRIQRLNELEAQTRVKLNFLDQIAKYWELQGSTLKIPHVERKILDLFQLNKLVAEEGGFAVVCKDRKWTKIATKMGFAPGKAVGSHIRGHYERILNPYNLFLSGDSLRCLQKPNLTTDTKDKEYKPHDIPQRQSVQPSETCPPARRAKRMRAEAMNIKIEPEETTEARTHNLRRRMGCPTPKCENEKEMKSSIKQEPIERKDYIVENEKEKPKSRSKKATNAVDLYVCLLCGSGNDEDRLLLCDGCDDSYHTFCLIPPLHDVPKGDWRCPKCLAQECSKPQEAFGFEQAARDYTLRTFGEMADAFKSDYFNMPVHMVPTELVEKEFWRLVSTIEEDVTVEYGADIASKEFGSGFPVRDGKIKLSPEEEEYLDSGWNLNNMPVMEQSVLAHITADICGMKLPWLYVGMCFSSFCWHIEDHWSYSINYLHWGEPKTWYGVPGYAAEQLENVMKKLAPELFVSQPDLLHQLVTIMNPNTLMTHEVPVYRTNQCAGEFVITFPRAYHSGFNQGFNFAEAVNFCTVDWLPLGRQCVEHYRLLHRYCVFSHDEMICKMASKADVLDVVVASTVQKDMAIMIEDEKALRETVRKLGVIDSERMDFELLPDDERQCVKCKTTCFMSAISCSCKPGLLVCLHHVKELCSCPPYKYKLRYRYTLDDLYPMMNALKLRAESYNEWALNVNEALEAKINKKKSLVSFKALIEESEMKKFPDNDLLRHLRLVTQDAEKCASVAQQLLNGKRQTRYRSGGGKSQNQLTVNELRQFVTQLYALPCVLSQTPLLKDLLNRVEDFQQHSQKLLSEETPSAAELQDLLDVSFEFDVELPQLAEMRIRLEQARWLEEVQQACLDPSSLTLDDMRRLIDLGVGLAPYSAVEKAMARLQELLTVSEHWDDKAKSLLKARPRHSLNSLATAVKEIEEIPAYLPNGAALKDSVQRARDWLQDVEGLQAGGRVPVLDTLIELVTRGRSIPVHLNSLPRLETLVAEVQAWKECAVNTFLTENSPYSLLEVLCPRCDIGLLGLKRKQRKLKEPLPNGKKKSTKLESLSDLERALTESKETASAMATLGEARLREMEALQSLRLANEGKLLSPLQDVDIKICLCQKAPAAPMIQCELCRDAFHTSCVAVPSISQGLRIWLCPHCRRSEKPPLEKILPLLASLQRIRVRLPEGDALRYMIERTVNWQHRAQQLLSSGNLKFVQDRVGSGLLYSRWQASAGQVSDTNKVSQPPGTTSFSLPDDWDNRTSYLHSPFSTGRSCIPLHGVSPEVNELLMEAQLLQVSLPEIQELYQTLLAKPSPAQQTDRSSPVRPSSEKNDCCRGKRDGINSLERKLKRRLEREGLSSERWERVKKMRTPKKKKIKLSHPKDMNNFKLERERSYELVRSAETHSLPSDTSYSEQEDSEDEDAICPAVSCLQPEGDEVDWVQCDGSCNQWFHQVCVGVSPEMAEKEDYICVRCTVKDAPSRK
#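 Measured: NADH fluorescence change, 30 min, RT. System: KDM5BΔAP 200 nM final, H3K4me3 peptide, α-KG, Fe(II), ascorbate, NAD⁺ plus FDH, pH 7.5 HEPES. Compounds: titrated, 10 min pre-incubation with enzyme.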
# Numbers without * were called inactive; i = inactive. Potency is read from the fitted curve at half-maximal effect.
SMILES,KDM5B inhibitor
O=C(CN1C(=O)NC(c2ccc(Cl)cc2)C2=C1COC2=O)Nc1ccc(F)c(Cl)c1 (stereo not drawn),i
COc1ccccc1N1CCN(C(=O)Cn2ncc3ccsc3c2=O)CC1,i
O=C(c1ccc(F)c(F)c1)N1CCCC(n2cc(-c3nc(C4CC4)no3)nn2)C1 (stereo not drawn),i
CC(=O)c1ccc(C(=O)Nc2ccc(SC3CCCC3)cc2)s1,i
CC(C)(C)NC(=O)/C(=C/c1ccc(-c2ccc(Cl)cc2)o1)NC(=O)c1ccc(Cl)cc1,i
Cc1noc(C)c1-c1cc(-c2cccc(CO)c2)cn2cncc12,35µM*
CNS(=O)(=O)c1ccc(Oc2ccc3c(C(C)C)cc(=O)oc3c2)c([N+](=O)[O-])c1,i
Cc1ccc(-c2cnc(CCC(=O)N3CCOCC3)o2)cc1C,i
CCn1cc(C(=O)N[C@@H]2COCC[C@@H]2OCC2CC2)c(=O)c2ccc(C)nc21,i
CCCCCCn1nc(C(=O)Nc2ccc(OC)c(NC(C)=O)c2)c2ccccc2c1=O,i
CN(C)C(=O)N1Cc2ccccc2OC2(CCN(C(=O)c3c[nH]c4ccccc34)CC2)C1,i
Cc1ccc(S(=O)(=O)CC(=O)c2cccc(Cl)c2)cc1,i
Cc1ccc(-c2cc3c(=O)n(CCNC(=O)c4ccc(F)cc4Cl)ccn3n2)cc1C,32µM*
COc1cc(C(=O)Nc2cccc3cccnc23)cc(OC)c1C,i
Cc1ccsc1C(=O)NC1CCN(c2cc(C(F)(F)F)ncn2)CC1,i
CCOC(=O)Cn1cnc2c1c(=O)n(C)c(=O)n2C,i
O=C(NCCc1nc(-c2cccnc2)n[nH]1)C1CCC(=O)N(C2CCCC2)C1 (stereo not drawn),i
COc1ccc(-c2ccnc(N[C@H]3CO[C@H]4[C@@H]3OC[C@@H]4NS(=O)(=O)c3ccc(C)cc3)n2)cc1,i
O=C(Nc1cccc(Cl)c1Cl)C12CC3CC(CC(C3)C1)C2,i
C#CC1(O)CC(C)N(C)CC1C (stereo not drawn),i
COc1ccc(CNC(=O)c2ccc(NC(=O)N3CCSc4nc(C)cc(C)c43)cc2)c(OC)c1,i
CCc1nnc(NC(=O)CCc2ncc(-c3ccccc3)o2)s1,i
Cc1ccc(CN2CC[C@@H]3[C@H]2C(=O)NC[C@H](CCC(=O)N2CCN(C)CC2)N3C)cc1,i
O=C(NCc1ccc(Cl)cc1)c1ccc2ccnn2c1,35µM*
Cc1ccc(-c2[nH]c3ccccc3c2C=O)cc1,i
SMILES,KDM5B inhibitor
Cn1nnnc1C1CCCN(C(=O)CC2CCCC2)C1 (stereo not drawn),i
Cc1nc(CC(=O)Nc2ccc(C)c(C)c2)cs1,i
CCc1noc(-c2cccn3c(CNC(=O)c4cc(C)ccc4C)nnc23)n1,10µM*
COc1ccc(-c2cc3c(=O)n(CCNC(=O)c4cccc(OC)c4OC)ccn3n2)cc1,25µM*
CN1CC(=O)N(C2CCCNCC2)Cc2c1ncnc2N1CCCCCC1 (stereo not drawn),i
CCOc1cc(CNCc2ccco2)ccc1OCc1ccccc1,i
CNC(=O)CCn1ncc2cc(OCc3ccccc3-c3cccnc3OC)ccc21,i
COc1ccc(-c2ccc3nnc(CNC(=O)c4ccccc4Cl)n3n2)cc1,28µM*
Cc1ccc(NC(=O)CCN2CCN(Cc3ccccc3)CC2)cc1Br,i
CC(C)NC(=O)N[C@H]1CCN2C(=O)c3cc(/C=C/c4ccccc4)ccc3NC(=O)[C@H]12,35µM*
COc1ccc(-c2cc3c(=O)n(CCNC(=O)c4c(F)cccc4F)ccn3n2)cc1,22µM*
COc1ccc(CCc2nnc(NC(=O)c3ccccc3)s2)cc1,i
COCc1ccc(C(=O)NCC2COc3cc(OC)ccc3C2)o1 (stereo not drawn),i
CC(C)NC(=O)C1CCc2nnc(CNC(=O)C3CC3)n21 (stereo not drawn),i
Cc1cc2oc(=O)cc(CSc3nnnn3C3CC3)c2cc1C(C)C,i
Cc1ccsc1/C=C/C(=O)c1ccc(C2CCCCC2)cc1,i
Cc1ccc(-c2cnc(CCC(=O)Nc3c(C)cccc3C(C)C)o2)cc1,i
O=C(c1ccccc1)N1CCC2(CC1)NCc1ccccc1NC2=O,89µM*
CC(C)NC(=O)c1cccc(NC(=O)Nc2ccc(Cl)cc2)c1,i
CN1CCN(C(=O)N2Cc3ccccc3OC3(CCN(C(=O)N(C)C)CC3)C2)CC1,i
Cc1cc2cc(-c3c(C)noc3C)nc(NC3CC3)c2o1,i
CCCCCn1nc(C(=O)Nc2nc(-c3cc(OC)ccc3OC)cs2)c2ccccc2c1=O,i
FC(F)(F)c1cc(Nc2cnc3ccc(N4CCOCC4)nn23)ccc1Cl,32µM*
CC(c1nc2ccccc2s1)N(C)C(=O)c1cccc(S(=O)(=O)Nc2ccccc2F)c1 (stereo not drawn),i
CC(=O)Nc1ccc(C(=O)N2Cc3ccccc3OC3(CCN(C(C)=O)CC3)C2)cc1,i
CCCNc1nc(-c2cccc(Cl)c2)cs1,i
